Compound activity deposited in PubChem by National Center for Advancing Translational Sciences (NCATS).
Rows were chosen to be rich in hits. Some 11% of all compounds tested hit in one or more screens of this group.
JMJD2A Tudor inh: qHTS Assay for Inhibitors of JMJD2A-Tudor Domain; Lysine-specific demethylase 4A (Homo sapiens), O75164; AlphaScreen JMJD2A-Tudor / H3K4me3 peptide binding; Potency, µM (titrated, usually from 114 µM), most hits filed as inhibitors; hit rate 4.4% among 390,000; AID 504339, 2011; further: nearly all actives have a fitted effect of over 50% in size
G9a inh: qHTS Assay for Inhibitors of Histone Lysine Methyltransferase G9a; Histone-lysine N-methyltransferase EHMT2 (Homo sapiens), Q96KQ7; Potency, µM (highest dose often 102 µM), actives largely listed as inhibitors; AID 504332, 2011; hit rate 8.8% among 350,000; G9a H3K9 monomethylation, AlphaScreen, 2 h; further: nearly all actives have a fitted effect of over 75% in size
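G9a (20 nM) was preincubated 15 min with compound, then reacted 2 h at room temperature with 500 nM biotin-H3K9 peptide and 20 µM SAM. Monomethyl-H3K9 detected by AlphaScreen using anti-H3K9me1 antibody.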
BAZ2B inh: qHTS Assay for Inhibitors of BAZ2B. Bromodomain adjacent to zinc finger domain protein 2B (Homo sapiens), Q9UIF8. AlphaScreen BAZ2B-H3K14Ac peptide displacement. Potency, µM (top dose mostly 114 µM), actives largely listed as inhibitors. hit rate 4.4% among 360,000. AID 504333, 2011; further: nearly all actives have a fitted effect of over 60% in size
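Protein-peptide AlphaScreen: BAZ2B 50 nM, b-H3K14Ac 50 nM, 1x PBS pH 7.4 + 0.01% Tween-20. Preincubation 30 min RT; cpd 30 min RT (top 110 uM); beads 20 min RT, light-protected.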
VDR inh: Inhibitors of the vitamin D receptor (VDR): qHTS | Vitamin D3 receptor (Homo sapiens), P11473 | VDR-SRC2-3 peptide fluorescence polarization, 2 h | Potency, µM, hits mostly inhibitors | hit rate 0.93% among 400,000 | AID 504847, 2011
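Two reagent solutions held at 4 deg C in the dark were dispensed, compounds pinned at 23 nl, and the mixture incubated 2 h at room temperature. Read-out: fluorescence polarization of VDR–SRC2-3 peptide binding.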
PLK1 PBD block: qHTS for Inhibitors of PLK1-PDB (polo-like kinase 1 - polo-box domain): Primary Screen; Potency, µM, most hits filed as inhibitors; hit rate 2.8% among 360,000; AID 720504, 2013; Serine/threonine-protein kinase PLK1 (Homo sapiens), P53350; Plk1 PBD binding of FITC phosphopeptide, fluorescence polarization; further: series mostly up to about 57 µM; nearly all actives have a fitted effect of over 65% in size
HP1b chromo inh: HTS for Inhibitors of HP1-beta Chromodomain Interactions with Methylated Histone Tails; Chromobox protein homolog 1 (Homo sapiens), P83916; AlphaScreen HP1-beta / biotin-H3K9me3 peptide binding; Potency, µM (series often up to 114 µM), actives largely listed as inhibitors; hit rate 0.56% among 390,000; further: nearly all actives have a fitted effect of over 70% in size
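AlphaScreen: HP1-beta (50 nM) preformed 30 min with biotin-H3(1-18)K9me3 peptide (50 nM) in PBS pH 7.4, 0.01% Tween-20. Compound added for 30 min at RT, then streptavidin donor/nickel chelate acceptor beads (10 ug/mL) for 30 min.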
A number is an active result; 0 = inactive; ? = inconclusive; - = not tested or not shown; [ ] = remark or other dose. The call rests on the fitted dose curve; in most records, active means well fitted curve in the direction sought with a large enough effect; inconclusive means small, poorly fitted or top-dose-only effect, or another doubt; inactive means no such curve, though single readings can be large; an effect the other way counts as inactive or inconclusive.

SMILES	JMJD2A Tudor inh	G9a inh	BAZ2B inh	VDR inh	PLK1 PBD block	HP1b chromo inh
COc1cccc(C(=O)NC2CC3CCCC(C2)N3CC(=O)Nc2ccc(N(C)C)cc2)c1 (stereo unspecified)	40µM	0[0.501 µM]	45µM	0	0	?
O=C(Nc1cccc2ncccc12)c1ccc(F)cc1	0	0	0	0	0	0
CN(C)CCNC(=O)/C(=N\O)c1ccccn1	0	50µM	?	0	0	0
Cc1ccccc1-c1cc(-c2ccccc2O)n[nH]1	0[11.4 µM]	0[12.7 µM]	0	0	3.4µM	?
OCCN1CCN(c2nc(N3CCCCC3)nc(N3CCCCC3)n2)CC1	0	0[12.7 µM]	0	0	0	0
CC1SC(=NC(=O)c2ccco2)NC1=O (stereo unspecified)	?	50µM	0	0	0	0
CCOC(=O)c1c(C)nc(C)c(C(=O)OCC)c1-c1ccco1	79µM	32µM	0	0	0	0
Cc1ccccc1N(C)C1=N[S+](=O)([O-])c2ccccc21	0	-	-	-	-	-
CN(C)CCCNCCCNC(=O)c1ccccn1	0[11.4 µM]	?	0	0	0	0
O=C(Nc1ccc(F)cc1)c1nc[nH]c1C(=O)Nc1ccccc1[N+](=O)[O-]	0	0	0	?	0	0
CCN1CCN(CCCN(Cc2ccco2)C(=S)Nc2ccc(Cl)c(C)c2)CC1	0	?	0	0	0	0
COC(=O)CCC(C)C1CCC2C3CC[C@H]4CC(O)CC[C@@]4(C)C3CC(O)[C@]12C (stereo partly specified)	-	-	-	0	-	-
CN(C)c1ccc(-c2nn3c(-c4ccc(Cl)cc4Cl)nnc3s2)cc1	-	14µM	0	-	-	-
CCN(CC)c1ccc(/C=N/NC(=O)OC)c(O)c1	0	?	0	0	0	0
CSCC[C@H](N)C(=O)N[C@@H](C)C(=O)NCC(=O)N[C@@H](CCCN=C(N)N)C(=O)N[C@@H](CO)C(=O)NCC(=O)N[C@@H](CC(=O)O)C(=O)N[C@@H](CO)C(=O)N[C@@H](CC(=O)O)C(=O)N[C@@H](CCC(=O)O)C(=O)N[C@@H](CC(=O)O)C(=O)N[C@@H](CC(C)C)C(=O)N[C@@H](CC(C)C)C(=O)N[C@@H](CCCCN)C(=O)N[C@@H](C)C(=O)N[C@H](C(=O)O)C(C)C	-	-	-	0	-	-
CCOC(=O)Cc1csc(N/N=C\c2ccc(N(C)C)cc2)n1	39.8µM	44.7µM	11.2µM	0	0	0
O=C(NCc1ccc(F)cc1)c1cc(Sc2ccc(F)cc2F)nc2ccccc12	0	0	0	0	-	0
Cc1ccc(C)c(N2N=C(C(=O)Nc3ccccc3N3CCCC3)CCC2=O)c1	45µM	50µM	35µM	0	0	50µM
COc1ccc(-c2c(C)n([O-])c(C)c(C)[n+]2=O)cc1	?	0	0	0	24µM	0
CCc1n[nH]c(=S)n1/N=C/C(C)=C\c1ccccc1	25.1µM	0[0.501 µM]	56.2µM	0	0	0
COc1cc2c(cc1OC)C(C(=O)Nc1ccccn1)C(c1cccnc1)N(C)C2=O (stereo unspecified)	0	-	79µM	0	0	0
CCCCNC(=O)c1cc2c(C)cc(C)cc2[nH]1	0	50.1µM	0	0	0	0
CCCCNC(=S)NCc1ccc2[nH]c(C)cc2c1	?	?	?	0	0	0
CN(Cc1ccccc1)C(=O)c1cc2c(s1)-c1ccc(Cl)cc1SC2	0	0	0	0	-	0
O=C(O)/C=C/C(=O)Nc1ccc(C2(c3ccc(NC(=O)/C=C/C(=O)O)cc3)c3ccccc3-c3ccccc32)cc1	0	-	50.1µM	25.1µM	29.9µM	0
SMILES	JMJD2A Tudor inh	G9a inh	BAZ2B inh	VDR inh	PLK1 PBD block	HP1b chromo inh
COc1cc(NC(=S)NCc2ccc(S(N)(=O)=O)cc2)c(OC)cc1Cl	0	35.5µM	?	0	0	?
COc1ccccc1NC(=O)Nc1nc(CC(=O)N2CCN(c3ccccc3)CC2)cs1	0	?	0	0	0	0
Cc1ccc(OCCCCn2nnc3sc4c(c3c2=O)CCC(C)C4)cc1 (stereo unspecified)	0	?	?	0	-	0
O=C(O)CN1C(=O)/C(=C/C=C/c2ccccc2)SC1=S	0	?	?	0	?	0
O=C(N/N=C\C=C\c1ccco1)c1cncc(Br)c1	0	?	0	?	?	0
COc1ccc(NC(=O)c2oc3ccccc3c2NC(=O)c2cc(OC)c(OC)c(OC)c2)cc1	0	?	0	0	-	0
CC1(C)CC(=O)c2sc(NC(=O)CN3CCCCC3)nc2C1	?	14.1µM	-	0	0	0
